Patent US20050118148, “Compositions and methods related to mammalian Maf-A” (published 2005)

The sequences below were run against RIPE3b1 activator (MafA, endogenous) (Mus musculus, UniProt Q8CF90 SEQ:1-359) (assay: competition; B4/5 roughly 20-fold more effective competitor than B4). Settings: protein: extract; tags: beta cell line nuclear extract (betaTC-3, Min6); label: 32P; dsDNA, one strand shown.
RIPE3b1 activator (MafA, endogenous), sequence (Q8CF90 whole entry): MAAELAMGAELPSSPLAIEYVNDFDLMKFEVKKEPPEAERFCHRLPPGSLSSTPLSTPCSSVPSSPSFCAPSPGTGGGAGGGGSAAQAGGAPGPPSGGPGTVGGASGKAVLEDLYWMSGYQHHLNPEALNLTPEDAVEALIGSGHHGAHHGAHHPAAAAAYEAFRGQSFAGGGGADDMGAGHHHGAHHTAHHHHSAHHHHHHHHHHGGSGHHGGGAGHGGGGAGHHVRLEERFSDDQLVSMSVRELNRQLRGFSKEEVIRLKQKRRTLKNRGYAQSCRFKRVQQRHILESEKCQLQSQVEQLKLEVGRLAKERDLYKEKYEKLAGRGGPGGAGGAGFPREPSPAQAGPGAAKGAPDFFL
Protocol: To define the factors associated with B4 and B5 mediated regulation, gel shift experiments were performed with probes spanning B4, B5, and B4+B5 (B4/5) and βTC-3 or MIN6 cell nuclear extracts (FIG. 12). Two common protein-DNA complexes were detected with the B4 and B4+B5 probes (labeled as A and B in FIG. 12B), whereas no binding was found with B5 (data not shown). The binding affinity of B4 and B4/5 for these complexes was determined with the wild type and B4+B5 double mutant site (B4+B5MT) competitors.
With AGCTTTCTTTTTGCAAAGCACAGCAT the binding signal was ~20 fold.
